Experimental data from ChEMBL document CHEMBL1961873, “Compounds: GSK PKIS; Assays: Nanosyn kinase panel” (2012).

How the values were obtained:
[1] = molecular target: T1, Ephrin type-B receptor 2 (Homo sapiens) (UniProt P29323); details: at 1 µM
T1 sequence (whole entry): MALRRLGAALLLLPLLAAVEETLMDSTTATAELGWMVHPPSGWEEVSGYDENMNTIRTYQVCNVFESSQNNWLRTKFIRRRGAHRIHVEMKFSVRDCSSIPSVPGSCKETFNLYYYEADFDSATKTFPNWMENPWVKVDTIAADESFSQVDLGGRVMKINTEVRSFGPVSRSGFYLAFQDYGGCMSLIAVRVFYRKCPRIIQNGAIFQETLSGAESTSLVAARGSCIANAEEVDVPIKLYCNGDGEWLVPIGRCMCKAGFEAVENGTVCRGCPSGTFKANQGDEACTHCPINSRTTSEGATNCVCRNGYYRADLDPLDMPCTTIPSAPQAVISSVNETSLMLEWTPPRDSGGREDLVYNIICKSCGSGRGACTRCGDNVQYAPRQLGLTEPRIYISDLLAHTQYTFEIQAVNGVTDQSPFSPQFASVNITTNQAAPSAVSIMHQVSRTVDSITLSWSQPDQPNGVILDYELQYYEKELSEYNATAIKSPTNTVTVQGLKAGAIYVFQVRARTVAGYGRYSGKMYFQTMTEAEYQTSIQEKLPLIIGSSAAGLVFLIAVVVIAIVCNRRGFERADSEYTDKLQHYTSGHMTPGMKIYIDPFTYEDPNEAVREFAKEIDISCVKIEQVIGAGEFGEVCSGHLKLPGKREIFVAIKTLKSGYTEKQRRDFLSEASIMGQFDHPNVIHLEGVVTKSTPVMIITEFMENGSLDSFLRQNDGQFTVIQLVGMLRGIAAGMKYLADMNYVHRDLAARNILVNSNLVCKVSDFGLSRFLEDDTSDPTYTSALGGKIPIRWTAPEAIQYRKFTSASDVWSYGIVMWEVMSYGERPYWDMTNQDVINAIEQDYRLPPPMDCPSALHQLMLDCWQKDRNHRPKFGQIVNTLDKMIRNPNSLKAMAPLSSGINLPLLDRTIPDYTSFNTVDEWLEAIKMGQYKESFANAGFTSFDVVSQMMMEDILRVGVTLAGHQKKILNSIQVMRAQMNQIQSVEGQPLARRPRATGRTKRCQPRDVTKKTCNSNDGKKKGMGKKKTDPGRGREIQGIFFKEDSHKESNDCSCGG

[2] = molecular target: T2, Ephrin type-B receptor 3 (Homo sapiens) (UniProt P54753); details: at 0.1 µM
T2 sequence (whole entry): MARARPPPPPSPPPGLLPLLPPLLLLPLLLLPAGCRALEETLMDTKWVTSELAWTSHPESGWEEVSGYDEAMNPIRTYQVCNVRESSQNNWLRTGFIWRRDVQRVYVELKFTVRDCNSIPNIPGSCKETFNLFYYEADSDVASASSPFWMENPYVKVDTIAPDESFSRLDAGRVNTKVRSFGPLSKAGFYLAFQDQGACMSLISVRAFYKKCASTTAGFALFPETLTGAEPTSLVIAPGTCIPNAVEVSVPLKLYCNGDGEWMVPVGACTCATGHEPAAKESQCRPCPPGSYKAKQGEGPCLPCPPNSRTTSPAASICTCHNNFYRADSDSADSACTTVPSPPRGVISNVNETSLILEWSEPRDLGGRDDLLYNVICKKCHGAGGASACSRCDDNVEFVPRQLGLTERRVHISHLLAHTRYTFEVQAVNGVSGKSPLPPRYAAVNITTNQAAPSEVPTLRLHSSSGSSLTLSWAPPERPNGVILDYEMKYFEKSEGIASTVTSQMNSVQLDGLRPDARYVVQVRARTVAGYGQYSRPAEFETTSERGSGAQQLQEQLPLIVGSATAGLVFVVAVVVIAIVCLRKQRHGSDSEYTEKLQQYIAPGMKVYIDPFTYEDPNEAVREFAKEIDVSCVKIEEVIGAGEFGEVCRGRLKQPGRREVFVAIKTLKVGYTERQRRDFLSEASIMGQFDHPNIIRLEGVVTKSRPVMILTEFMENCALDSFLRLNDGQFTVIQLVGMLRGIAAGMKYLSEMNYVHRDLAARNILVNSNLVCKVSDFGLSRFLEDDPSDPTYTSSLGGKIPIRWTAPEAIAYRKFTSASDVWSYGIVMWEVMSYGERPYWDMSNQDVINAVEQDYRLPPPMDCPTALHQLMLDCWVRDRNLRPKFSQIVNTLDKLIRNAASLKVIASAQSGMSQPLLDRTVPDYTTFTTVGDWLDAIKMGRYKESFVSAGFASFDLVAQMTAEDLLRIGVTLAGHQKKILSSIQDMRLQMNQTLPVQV

[3] = molecular target: T2, Ephrin type-B receptor 3 (Homo sapiens); details: at 1 µM
[4] = molecular target: T3, Ephrin type-B receptor 4 (Homo sapiens) (UniProt P54760); details: at 0.1 µM
T3 sequence (whole entry): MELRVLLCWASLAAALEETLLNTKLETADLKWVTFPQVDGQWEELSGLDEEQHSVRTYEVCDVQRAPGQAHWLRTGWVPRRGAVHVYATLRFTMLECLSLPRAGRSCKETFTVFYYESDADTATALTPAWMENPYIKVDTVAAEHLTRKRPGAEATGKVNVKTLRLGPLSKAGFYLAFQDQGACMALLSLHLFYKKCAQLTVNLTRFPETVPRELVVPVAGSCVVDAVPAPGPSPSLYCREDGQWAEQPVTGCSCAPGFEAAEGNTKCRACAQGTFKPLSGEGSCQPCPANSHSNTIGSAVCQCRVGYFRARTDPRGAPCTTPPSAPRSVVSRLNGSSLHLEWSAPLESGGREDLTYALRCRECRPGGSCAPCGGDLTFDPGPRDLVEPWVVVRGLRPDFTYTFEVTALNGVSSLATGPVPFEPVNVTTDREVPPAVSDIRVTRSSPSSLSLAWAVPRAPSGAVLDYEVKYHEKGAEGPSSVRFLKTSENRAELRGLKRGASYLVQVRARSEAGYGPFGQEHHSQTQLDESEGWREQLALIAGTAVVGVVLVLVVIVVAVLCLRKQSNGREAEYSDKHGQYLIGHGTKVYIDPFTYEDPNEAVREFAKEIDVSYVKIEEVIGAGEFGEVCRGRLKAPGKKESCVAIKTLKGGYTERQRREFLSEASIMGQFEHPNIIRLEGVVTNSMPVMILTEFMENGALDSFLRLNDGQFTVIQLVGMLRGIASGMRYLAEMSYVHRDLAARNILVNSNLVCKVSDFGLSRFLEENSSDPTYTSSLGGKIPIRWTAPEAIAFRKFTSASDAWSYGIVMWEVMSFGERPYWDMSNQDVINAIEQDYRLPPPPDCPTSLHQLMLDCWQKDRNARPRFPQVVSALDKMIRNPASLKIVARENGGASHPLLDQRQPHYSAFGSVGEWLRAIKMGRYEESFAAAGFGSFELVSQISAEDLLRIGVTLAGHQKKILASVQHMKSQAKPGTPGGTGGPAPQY

[5] = molecular target: T3, Ephrin type-B receptor 4 (Homo sapiens); details: at 1 µM
[6] = molecular target: Receptor tyrosine-protein kinase erbB-2 (Homo sapiens) (UniProt P04626); details: at 0.1 µM
[7] = molecular target: Receptor tyrosine-protein kinase erbB-2 (Homo sapiens) (UniProt P04626); details: at 1 µM
[8] = molecular target: Receptor tyrosine-protein kinase erbB-4 (Homo sapiens) (UniProt Q15303); details: at 0.1 µM
[9] = molecular target: Receptor tyrosine-protein kinase erbB-4 (Homo sapiens) (UniProt Q15303); details: at 1 µM
[10] = molecular target: Tyrosine-protein kinase Fer (Homo sapiens) (UniProt P16591); details: at 0.1 µM;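 also: reported figures are averaged percent inhibition of FER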
Sequence of Tyrosine-protein kinase Fer (Homo sapiens) (P16591 whole entry, looked up): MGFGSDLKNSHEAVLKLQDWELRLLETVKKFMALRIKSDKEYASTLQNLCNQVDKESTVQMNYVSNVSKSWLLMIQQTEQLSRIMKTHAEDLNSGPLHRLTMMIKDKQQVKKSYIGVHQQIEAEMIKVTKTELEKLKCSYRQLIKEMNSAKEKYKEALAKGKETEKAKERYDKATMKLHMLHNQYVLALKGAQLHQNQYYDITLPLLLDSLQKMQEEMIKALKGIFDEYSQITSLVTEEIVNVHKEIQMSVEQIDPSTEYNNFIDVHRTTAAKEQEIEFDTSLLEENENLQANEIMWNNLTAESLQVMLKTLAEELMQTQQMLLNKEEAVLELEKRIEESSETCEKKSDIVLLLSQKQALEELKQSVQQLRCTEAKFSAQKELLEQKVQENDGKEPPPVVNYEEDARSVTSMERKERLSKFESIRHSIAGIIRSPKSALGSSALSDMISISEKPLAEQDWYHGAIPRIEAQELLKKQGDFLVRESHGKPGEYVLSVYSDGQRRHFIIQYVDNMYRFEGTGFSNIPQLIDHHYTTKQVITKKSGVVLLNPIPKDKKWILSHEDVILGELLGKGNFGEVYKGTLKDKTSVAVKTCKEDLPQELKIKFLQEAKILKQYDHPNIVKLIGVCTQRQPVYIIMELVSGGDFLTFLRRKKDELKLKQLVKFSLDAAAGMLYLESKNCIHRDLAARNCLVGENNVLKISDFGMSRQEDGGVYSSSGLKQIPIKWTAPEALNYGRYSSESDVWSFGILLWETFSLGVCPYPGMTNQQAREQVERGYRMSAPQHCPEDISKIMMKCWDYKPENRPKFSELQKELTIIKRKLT

Sequence of Receptor tyrosine-protein kinase erbB-4 (Homo sapiens) (Q15303 whole entry): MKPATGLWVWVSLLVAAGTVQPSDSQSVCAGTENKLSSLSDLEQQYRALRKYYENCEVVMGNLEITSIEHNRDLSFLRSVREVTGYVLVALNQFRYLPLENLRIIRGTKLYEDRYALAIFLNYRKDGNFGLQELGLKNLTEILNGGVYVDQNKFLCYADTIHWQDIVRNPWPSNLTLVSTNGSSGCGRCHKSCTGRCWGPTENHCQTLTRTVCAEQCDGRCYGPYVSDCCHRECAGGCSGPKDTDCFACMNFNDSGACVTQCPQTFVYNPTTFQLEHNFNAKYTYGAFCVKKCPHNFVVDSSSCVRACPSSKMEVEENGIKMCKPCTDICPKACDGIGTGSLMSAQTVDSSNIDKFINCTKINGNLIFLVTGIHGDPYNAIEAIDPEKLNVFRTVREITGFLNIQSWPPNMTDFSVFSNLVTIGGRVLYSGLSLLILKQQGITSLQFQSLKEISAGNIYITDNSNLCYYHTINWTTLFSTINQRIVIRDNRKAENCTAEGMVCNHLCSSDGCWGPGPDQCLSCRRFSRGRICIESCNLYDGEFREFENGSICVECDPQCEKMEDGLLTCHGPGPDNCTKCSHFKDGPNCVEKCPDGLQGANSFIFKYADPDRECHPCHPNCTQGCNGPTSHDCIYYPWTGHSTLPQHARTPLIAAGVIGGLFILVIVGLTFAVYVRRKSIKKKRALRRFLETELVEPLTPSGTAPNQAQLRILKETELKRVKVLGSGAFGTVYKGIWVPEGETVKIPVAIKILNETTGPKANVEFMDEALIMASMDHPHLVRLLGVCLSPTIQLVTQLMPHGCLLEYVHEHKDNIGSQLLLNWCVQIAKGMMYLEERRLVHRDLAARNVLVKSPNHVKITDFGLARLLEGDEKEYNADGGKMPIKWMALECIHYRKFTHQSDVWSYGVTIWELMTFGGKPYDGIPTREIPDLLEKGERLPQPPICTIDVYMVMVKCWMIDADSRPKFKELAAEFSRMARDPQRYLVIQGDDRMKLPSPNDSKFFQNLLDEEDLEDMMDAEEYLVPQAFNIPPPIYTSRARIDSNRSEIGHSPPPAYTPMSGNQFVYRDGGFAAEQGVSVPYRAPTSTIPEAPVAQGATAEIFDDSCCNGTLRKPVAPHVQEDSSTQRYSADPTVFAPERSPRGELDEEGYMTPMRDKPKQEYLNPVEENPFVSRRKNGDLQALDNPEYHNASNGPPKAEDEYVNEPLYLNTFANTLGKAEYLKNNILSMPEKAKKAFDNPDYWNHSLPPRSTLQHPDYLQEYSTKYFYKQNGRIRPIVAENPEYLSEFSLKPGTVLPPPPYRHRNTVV
Sequence of Receptor tyrosine-protein kinase erbB-2 (Homo sapiens) (P04626 whole entry): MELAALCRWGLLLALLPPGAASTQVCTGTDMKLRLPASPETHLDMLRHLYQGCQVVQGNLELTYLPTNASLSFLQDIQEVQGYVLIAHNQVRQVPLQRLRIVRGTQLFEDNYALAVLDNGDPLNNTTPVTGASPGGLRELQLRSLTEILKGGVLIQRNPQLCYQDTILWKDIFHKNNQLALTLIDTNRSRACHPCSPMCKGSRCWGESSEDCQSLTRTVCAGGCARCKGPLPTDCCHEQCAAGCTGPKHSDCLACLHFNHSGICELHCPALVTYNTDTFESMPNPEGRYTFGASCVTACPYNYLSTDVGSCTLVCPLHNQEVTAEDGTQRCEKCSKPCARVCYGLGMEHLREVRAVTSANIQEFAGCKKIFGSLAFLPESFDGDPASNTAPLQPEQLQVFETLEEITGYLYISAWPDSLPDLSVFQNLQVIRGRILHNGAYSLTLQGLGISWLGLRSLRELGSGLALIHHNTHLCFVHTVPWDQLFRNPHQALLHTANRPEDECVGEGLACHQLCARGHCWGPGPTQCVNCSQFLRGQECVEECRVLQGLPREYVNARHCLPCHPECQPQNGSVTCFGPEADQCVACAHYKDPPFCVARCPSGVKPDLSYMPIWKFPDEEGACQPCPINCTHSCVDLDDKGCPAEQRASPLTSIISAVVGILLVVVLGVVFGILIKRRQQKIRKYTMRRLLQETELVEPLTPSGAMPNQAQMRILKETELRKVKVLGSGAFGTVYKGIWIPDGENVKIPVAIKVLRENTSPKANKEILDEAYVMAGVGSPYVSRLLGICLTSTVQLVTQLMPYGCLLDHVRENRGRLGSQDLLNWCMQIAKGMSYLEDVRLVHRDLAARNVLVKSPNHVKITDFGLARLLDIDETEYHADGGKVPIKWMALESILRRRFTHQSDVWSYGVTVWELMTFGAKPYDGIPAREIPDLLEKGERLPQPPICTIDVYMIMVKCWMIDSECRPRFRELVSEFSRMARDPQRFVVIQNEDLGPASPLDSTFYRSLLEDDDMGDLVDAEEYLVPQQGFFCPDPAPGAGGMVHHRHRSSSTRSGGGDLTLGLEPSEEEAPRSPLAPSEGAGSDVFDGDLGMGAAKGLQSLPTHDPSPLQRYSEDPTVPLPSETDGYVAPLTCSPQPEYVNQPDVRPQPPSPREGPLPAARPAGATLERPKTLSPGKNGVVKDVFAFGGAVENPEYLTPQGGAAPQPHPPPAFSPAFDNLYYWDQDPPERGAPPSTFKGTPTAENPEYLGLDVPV

SMILES	inhibition [1]	inhibition [2]	inhibition [3]	inhibition [4]	inhibition [5]	inhibition [6]	inhibition [7]	inhibition [8]	inhibition [9]	inhibition [10]
c1ccc(Cc2nc3ccc(Nc4ncnc5ccccc45)cc3[nH]2)cc1	12.8%	3.69%	6.08%	1.42%	1.8%	2.07%	51.6%	98.2%	115%	0.32%
COc1cc2ncnc(Nc3ccc(C)c(O)c3)c2cc1OC	41.4%	6.58%	2.9%	8.74%	36.9%	7.8%	26.3%	31.7%	68.7%	4.24%
NS(=O)(=O)c1cccc(Nc2cc(-c3ccc(F)cc3)n[nH]2)c1	10.6%	3.94%	2.26%	0.66%	3.57%	1.6%	6.2%	5.56%	11.3%	5.3%
COc1cccc(-n2ncc3c(N/N=C/c4ccc(S(C)(=O)=O)cc4)ncnc32)c1	11.5%	-0.24%	-2.08%	-0.79%	6.93%	2.7%	3.96%	7.91%	7.9%	1.13%
NS(=O)(=O)c1ccc(Nc2cc(-c3cccc(O)c3)n[nH]2)cc1	12.4%	8.13%	1.98%	1.74%	4.14%	1.73%	-4.93%	14.3%	14.3%	2.71%
Nc1ccc(C#Cc2cncnc2Nc2ccc(OCc3cccc(F)c3)c(Cl)c2)cc1	6.65%	3.43%	3.54%	0.47%	2.45%	5.63%	10.1%	12.9%	54.4%	2.93%
NS(=O)(=O)c1ccc(-c2cc3ccncc3cc2OCc2ccccc2)cc1	12.6%	5.73%	3.29%	2.88%	2.91%	2.03%	3.62%	7.38%	8.97%	5.47%
CCn1c(-c2nonc2N)nc2ccc(F)cc21	12.6%	6.48%	4.6%	1.64%	1.12%	5.65%	14%	20.6%	20.7%	3.01%
CCS(=O)(=O)c1ccc(OC)c(Nc2ncc(-c3cccc(OC)c3)o2)c1	24.3%	3.22%	2.36%	3.32%	11.9%	-0.52%	0.18%	10.5%	22.1%	-0.2%
CN1CCN(C(=O)c2ccc(NC(=O)Nc3ccc(N(C)c4ccnc(Nc5ccc(CS(C)(=O)=O)cc5)n4)cc3)cc2)CC1	34.3%	2.73%	3.2%	2.21%	11%	0.08%	3.94%	7.39%	17.1%	16.2%
Cc1ccc(NC(=O)CC2CC2)cc1-c1ccc(C(=O)NCC2CC2)cc1	11.6%	4.23%	3.77%	0.66%	3.43%	0.13%	3.41%	6.43%	8.12%	4.27%
CN(c1ccc(NC(=O)Nc2ccc(OC(F)(F)F)cc2)cc1)c1ccnc(Nc2cccc(S(N)(=O)=O)c2)n1	54.8%	3.87%	8.25%	1.79%	30.7%	2.39%	4.23%	7.13%	14.5%	12.6%
COc1cc2ncn(-c3cc(OCc4ccccc4S(C)(=O)=O)c(C#N)s3)c2cc1OC	36%	5.99%	4.4%	4.74%	17.1%	0.83%	-1.42%	8.79%	8.72%	6.67%
ON=C1CCc2cc(-c3nc(C4CCNCC4)[nH]c3-c3ccncc3)ccc21	-8.09%	2.51%	-3.73%	-0.77%	1.02%	-0.06%	-5.12%	5.23%	10.6%	-0.49%
CC(C)c1ccc2c(c1)NC(=O)/C2=N/Nc1ccc(S(N)(=O)=O)cc1	3.71%	0.49%	1.76%	1.07%	0.29%	3%	2.17%	1.45%	2.39%	0.16%
COc1cc(/C=N/Nc2ncnc3c2cnn3C(C)C)ccc1O	30.4%	2.7%	4.2%	3.42%	21.4%	1.13%	3.23%	3.96%	6.31%	2.02%
Nc1nccc(C#Cc2cncnc2Nc2ccc(OCc3cccc(F)c3)c(Cl)c2)n1	7.89%	5.26%	4.02%	1.01%	2.68%	-1.45%	-8.09%	14.2%	24.8%	2.1%
